According to PubChem BioAssay (NCI):
Where “and” joins values, the source holds several entries; their conditions need not be identical. Identical values can stand only once. Compounds without any hit were thinned out: in the full panel of roughly 83,000, 20% have a hit.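 48-hour exposure, single concentration, 96-well plates; percent growth endpoint where 0 means no net growth. Active: below 10.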 Calls of active or inactive are those of the source.

Experiments:
Experiment in all cases: NCI-60 one-dose screen, 48 h (100 = growth as untreated, 0 = no growth, -100 = all killed)
Settings in all cases: 10 µM unless noted
[1] = tested on: HCT-15 colon
[2] = tested on: HT29 colon
[3] = tested on: SNB-75 CNS
[4] = tested on: SNB-19 CNS
[5] = tested on: U251 CNS
[6] = tested on: PC-3 prostate
[7] = tested on: SK-MEL-5 melanoma
[8] = tested on: UACC-62 melanoma
[9] = tested on: LOX IMVI melanoma
[10] = tested on: SK-MEL-28 melanoma
[11] = tested on: SK-MEL-2 melanoma
[12] = tested on: EKVX NSCLC
[13] = tested on: SN12C renal
[14] = tested on: UO-31 renal
[15] = tested on: TK-10 renal
[16] = tested on: ACHN renal
[17] = tested on: CAKI-1 renal
[18] = tested on: A498 renal
[19] = tested on: CCRF-CEM leukemia
[20] = tested on: MOLT-4 leukemia

Measured: growth

COc1ccc(/C=C/c2nc3ccccc3n3c(-c4cccc([N+](=O)[O-])c4)nnc23)cc1
active: [1] -80.7% | [2] -59.5% | [3] -2.16% | [5] -64.5% | [6] 5.23% | [7] -95.4% | [8] -83.1% | [9] -77.3% | [10] -47.1% | [11] -60.3% | [12] -52% | [13] -72.2% | [14] -90.3% | [15] -47.3% | [16] -97.5% | [17] -91.1% | [19] -14.9% | [20] -36.5%
inactive: [4] 15% | [18] 75.7%

C=CCSc1nnc(-c2ccc(-c3nc4ccccc4[nH]3)cc2)o1
inactive: [1] 51.3% | [2] 69.5% | [3] 74% | [4] 79.7% | [5] 84% | [6] 57.5% | [7] 50.6% | [8] 73.9% | [9] 73.9% | [10] 85.6% | [11] 95% | [12] 71.5% | [13] 83.8% | [14] 56.1% | [15] 87.7% | [16] 78.1% | [17] 63.9% | [18] 113% | [19] 32.6% | [20] 38.1%

COc1ccc([C@H]2C(C(=O)c3ccc(Cl)cc3)C3(N[C@@H]2c2ccccc2)C(=O)Nc2ccccc23)cc1 (some centres undefined)
active: [2] 9.82% | [8] 9.8% | [11] -29.6% | [13] 6.41%
inactive: [1] 16.4% | [3] 35% | [4] 42.2% | [5] 36.5% | [6] 36.9% | [7] 26% | [9] 12.2% | [10] 49.7% | [12] 21.6% | [14] 13.2% | [15] 43.4% | [16] 11.2% | [17] 14% | [18] 40.2% | [19] 45.8% | [20] 18.9%

O=C1C=CC(=CC=C2N(Cc3ccc4ccccc4c3)c3ccccc3N2Cc2ccc3ccccc3c2)C=C1
inactive: [1] 94.7% and 95.3% | [2] 15.1% and 13.2% | [3] 39.6% and 26.9% | [5] 17.4% and 17.6% | [6] 18.6% and 16.6% | [9] 14.8% and 19.6% | [10] 16.7% and 20.5% | [12] 33.7% and 32.9% | [14] 103% and 98.5% | [15] 63.6% and 74% | [16] 77.2% and 78.6% | [17] 77.6% and 70.8% | [18] 106% and 109% | [19] 21.7% and 10.9% | [20] 22.5% and 17.6%
2.32% (active) and 11.9% (inactive): [8]
8.3% (active) and 11.1% (inactive): [4]
6.94% (active) and 13.3% (inactive): [13]
active: [7] -64.3% and -51.3% | [11] -12.8% and -12.7%

Cc1[nH]nc2ccc3nc(-c4cnn(CCO)c4)c4c(c3c12)CCCC4
active: [17] 4.55% | [18] -7.65%
inactive: [1] 23.3% | [2] 31.3% | [3] 31.9% | [4] 74.4% | [5] 57.2% | [6] 40.4% | [7] 31.7% | [8] 34.8% | [9] 25.1% | [10] 75.6% | [11] 21.1% | [12] 27.2% | [13] 32.3% | [14] 21.5% | [15] 21.1% | [16] 21.4% | [19] 28.7% | [20] 34%

COc1cc(C2CC(c3cc(OC)c(OC)c(OC)c3)=Nc3c(N)nc(N)nc3N2)ccc1Oc1nc(Nc2ccc(F)cc2)nc(N(C)C)n1 (centres undefined)
inactive: [3] 55.9% | [4] 70.7% | [5] 56.4% | [6] 33.8% | [7] 36% | [8] 83.6% | [9] 10.3% | [10] 74% | [11] 82.7% | [12] 67.5% | [13] 78.5% | [14] 40.3% | [15] 99.8% | [16] 68.1% | [17] 52.3% | [18] 118% | [19] 26.7%
active: [1] 4.98% | [2] 7.02% | [20] 6.97%

C/C(=N\Nc1ccc(S(N)(=O)=O)cc1)c1cnn(-c2cc(=O)[nH]c3ccc(Br)cc23)c1C
inactive: [1] 91.2% | [2] 98.8% | [3] 22% | [4] 46% | [5] 37.9% | [6] 58.3% | [7] 55% | [8] 11.4% | [9] 38.2% | [10] 34.7% | [11] 20% | [12] 72.1% | [13] 61.2% | [14] 54.8% | [15] 146% | [16] 81% | [17] 76.7% | [18] 115% | [20] 18.5%
active: [19] 8.23%

O=C1Nc2ccccc2/C1=C\c1ccc(OCC(=O)c2ccc(Br)cc2)cc1
inactive: [1] 45.4% | [2] 82.7% | [3] 79.6% | [4] 79.6% | [5] 71.5% | [6] 62.4% | [7] 28.9% | [8] 52.6% | [9] 28.9% | [10] 80.2% | [11] 72.4% | [12] 65.6% | [13] 62.7% | [14] 48.5% | [15] 94.9% | [16] 70% | [17] 67.8% | [18] 100% | [19] 58.2%
active: [20] 8.54%

Nc1cc2ccccc2c(=O)n1NC(=O)c1ccc(Br)cc1
inactive: [1] 99.4% | [2] 118% | [3] 58.4% | [4] 84.5% | [5] 96.1% | [6] 95.3% | [7] 88.1% | [8] 80.6% | [9] 84.2% | [10] 88% | [11] 108% | [12] 83.2% | [13] 95.5% | [14] 74.9% | [15] 116% | [16] 104% | [17] 83.8% | [18] 189% | [19] 86.4% | [20] 90.8%

O=C(N/N=C/c1ccc(-c2cccc([N+](=O)[O-])c2)s1)c1[nH]c2ccc(Br)cc2c1-c1ccccc1
inactive: [1] 84.9% | [2] 109% | [3] 86.8% | [4] 56.1% | [5] 73.4% | [6] 85.7% | [7] 93.8% | [8] 70.5% | [9] 85.8% | [10] 87.6% | [11] 84.4% | [12] 94.7% | [13] 91.4% | [14] 82.1% | [15] 101% | [16] 87.3% | [17] 90.4% | [18] 132% | [19] 91% | [20] 69.3%

O=C1c2cccc3c(N4CCN(Cc5ccccc5)CC4)ccc(c23)C(=O)N1c1cccc(-c2nn(-c3ccccc3)cc2-c2nc3ccccc3s2)c1
inactive: [1] 110% | [2] 115% | [3] 84.3% | [4] 103% | [5] 106% | [6] 88.1% | [7] 102% | [8] 94.6% | [9] 97.9% | [10] 106% | [11] 111% | [12] 98.6% | [13] 101% | [14] 68.8% | [15] 120% | [16] 93.1% | [17] 86.1% | [18] 125% | [19] 105% | [20] 113%

O=C1Nc2ccccc2/C1=C/C(=O)c1cc2ccccc2oc1=O
active: [16] -47.6%
inactive: [1] 30.3% | [2] 110% | [3] 126% | [4] 101% | [5] 107% | [6] 95.1% | [7] 99.9% | [8] 88.9% | [9] 91% | [10] 36.7% | [11] 99.5% | [12] 89.6% | [13] 99.3% | [14] 45.8% | [15] 102% | [17] 75.5% | [18] 223% | [19] 54.7% | [20] 41%

COc1ccc(-c2cc(C(=O)OCc3ccc(Br)cc3)nn2-c2ccc(S(C)(=O)=O)cc2)cc1OC
inactive: [1] 73.3% | [2] 87.3% | [3] 60.5% | [4] 84.6% | [5] 86.1% | [6] 72.1% | [7] 77.5% | [8] 72.6% | [9] 75.3% | [10] 102% | [11] 95% | [12] 76.1% | [13] 78.3% | [14] 42.4% | [15] 75.5% | [16] 85.1% | [17] 83.5% | [18] 70.3% | [19] 84.2% | [20] 64.5%

Cn1cc(-c2cc(N)n3nc(-c4c[nH]c5ccc(Cl)cc45)cc3n2)c2cccnc21
active: [1] -56.7% | [2] -44.7% | [3] -57.5% | [4] -78.3% | [5] -82% | [6] -51.6% | [7] -97.4% | [8] -86.4% | [9] -93.6% | [10] -93.7% | [12] -71.9% | [13] -80% | [14] -77.5% | [15] -85.9% | [16] -98.8% | [17] -62.3% | [19] -34.8% | [20] -37.8%
inactive: [11] 81%

COC(=O)c1cccc(Oc2ccc(NC(=O)Nc3cc(C(F)(F)F)ccc3F)cc2)c1
active: [3] -34.1%
inactive: [1] 62% | [2] 62.9% | [4] 10.7% | [5] 40.4% | [6] 69.9% | [7] 94.5% | [8] 69.6% | [9] 79.5% | [10] 88.7% | [11] 73.1% | [12] 60.9% | [13] 75.7% | [14] 73.9% | [15] 88.5% | [16] 56.4% | [17] 62.4% | [18] 94.9% | [19] 65% | [20] 64.7%

O=C(Cn1c(-c2ccccc2)nc2ccccc21)N=Nc1c(O)[nH]c2ccc(Br)cc12
active: [1] 1.07% | [2] -33.1% | [3] -62.4% | [4] -35.5% | [5] -12.6% | [6] 9.01% | [7] -50.2% | [8] -39.7% | [9] -24.7% | [10] -65.4% | [11] -8.9% | [12] -23.3% | [13] 1.91% | [14] -47.5% | [15] -17.5% | [16] -80% | [17] -8.86% | [18] -38.1%
inactive: [19] 32.5% | [20] 20.8%

Cc1ccccc1NC(=O)c1cccc(NC(=O)CCl)c1
inactive: [1] 43.5% | [2] 35.6% | [3] 53.9% | [4] 72.7% | [6] 55.8% | [7] 44.2% | [8] 24.4% | [10] 71.1% | [11] 92.9% | [12] 97% | [13] 15.4% | [14] 71.3% | [15] 88.2% | [16] 22.8% | [17] 74.5% | [18] 105% | [20] 29.7%
active: [5] -53.1% | [9] -47.5% | [19] 8.03%
